From PubChem BioAssay (NCI) come the findings set out here.

Compounds without any hit were thinned out: in the full panel of roughly 83,000, 20% have a hit.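 The test compound was applied at a single concentration to cells in 96-well plates for 48 hours, and percent growth was recorded.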 Unmarked numbers belong to inactive results. Activity calls are given as the source filed them. The calls were made as follows: active = growth percent below 10; inactive = the rest.

Some test systems named below: DU-145 prostate; K-562 leukemia; MALME-3M melanoma; MDA-MB-231 breast; RXF 393 renal; SF-268 CNS; SF-295 CNS; SF-539 CNS; UACC-257 melanoma; M14 melanoma; HCT-15 colon; HT29 colon; SNB-75 CNS; SNB-19 CNS; U251 CNS; PC-3 prostate; SK-MEL-5 melanoma; UACC-62 melanoma; LOX IMVI melanoma; SK-MEL-28 melanoma.
What all share (experiment): NCI-60 one-dose screen, 48 h (100 = growth as untreated, 0 = no growth, -100 = all killed)
What all share (conditions): 10 µM unless noted

On to `O=C(/C=C(O)/C=C/c1cccc2[nH]ccc12)/C=C/c1cccc2[nH]ccc12`, for which the growth in the test with DU-145 prostate is 95.6%; in the test on K-562 leukemia, 14.5%; with MALME-3M melanoma it was 69.4%; with MDA-MB-231 breast it was 73.8%; with RXF 393 renal it was 87.4%; in the test with SF-268 CNS, 89.5%. Moreover, the growth in the test on SF-295 CNS was 95.5%; in the test on SF-539 CNS, 90.4%; in the test with UACC-257 melanoma, 86.4%; in the test with M14 melanoma it was 38.9%; in the test with HCT-15 colon, 61.5%; in the test with HT29 colon, 38.4%. For the same compound, the growth in the test with SNB-75 CNS was 92.2%; in the test on SNB-19 CNS, 72.6%; with U251 CNS it was 45.2%; in the test with PC-3 prostate, 66.8%; in the test on SK-MEL-5 melanoma, 76%; in the test on UACC-62 melanoma, 68%. In addition, the growth in the test on LOX IMVI melanoma is 63.7%; in the test on SK-MEL-28 melanoma, 97.6%.
As to `N#C/C(=C\c1ccc(-c2cccc(C(F)(F)F)c2)o1)c1ccccc1`, the growth in the test with DU-145 prostate was 102%; in the test with K-562 leukemia, 87.1%; in the test on MALME-3M melanoma, 96.4%; in the test with MDA-MB-231 breast it was 74.4%; with RXF 393 renal, 101%; in the test on SF-268 CNS it was 107%. The growth in the test with SF-295 CNS is 89.1%; in the test on SF-539 CNS, 95.6%; in the test with UACC-257 melanoma, 103%; with M14 melanoma, 84.5%; with HCT-15 colon, 62.5%; with HT29 colon, 86.3%. In addition, the growth was 85% in the test on SNB-75 CNS; 99.1% in the test with SNB-19 CNS; 100% with U251 CNS; 90.4% with PC-3 prostate; 92.6% in the test with SK-MEL-5 melanoma; 71.4% with UACC-62 melanoma. For the same compound, the growth in the test on LOX IMVI melanoma was 86.5%; in the test with SK-MEL-28 melanoma, 98.4%.
Turning to `CN1CCN(c2ccc(NC(=O)c3cncnc3Nc3ccc(OCc4cccc(F)c4)c(Cl)c3)cc2)CC1`, the growth in the test with DU-145 prostate is 80.3%; with K-562 leukemia, 1.91% (active); with MALME-3M melanoma it was 78.4%; with MDA-MB-231 breast it was -13.3% (active); with RXF 393 renal, 55.5%; in the test on SF-268 CNS it was 78.7%. The growth was 99.8% with SF-295 CNS; 43.3% in the test on SF-539 CNS; 90.5% in the test on UACC-257 melanoma; -15.5% (active) in the test on M14 melanoma; -39.6% (active) with HCT-15 colon; -55.3% (active) with HT29 colon. The growth was 68.3% in the test with SNB-75 CNS; 84.1% with SNB-19 CNS; 47% with U251 CNS; 68.1% in the test on PC-3 prostate; 87.8% in the test with SK-MEL-5 melanoma; 48% with UACC-62 melanoma. The growth with LOX IMVI melanoma was 29.7%; in the test with SK-MEL-28 melanoma it was 81.1%.
As to `Cc1ccc(C2CC(c3nc(-c4ccc(Cl)cc4)oc3C)=NN2C(=O)c2ccncc2)cc1` (stereo not given), the growth was 93.1% in the test on DU-145 prostate; 84.2% with K-562 leukemia; 90.9% in the test with MALME-3M melanoma; 71.6% with MDA-MB-231 breast; 74.8% in the test on RXF 393 renal; 81.6% in the test with SF-268 CNS. Besides, the growth is 87.9% in the test with SF-295 CNS; 89.5% in the test with SF-539 CNS; 97.1% with UACC-257 melanoma; 93.8% in the test with M14 melanoma; 83.7% in the test with HCT-15 colon; 86.9% with HT29 colon. Moreover, the growth in the test on SNB-75 CNS is 82.1%; with SNB-19 CNS it was 77.2%; with U251 CNS, 87.7%; in the test on PC-3 prostate, 73.2%; in the test on SK-MEL-5 melanoma, 92.4%; in the test with UACC-62 melanoma, 72.3%. Also, the growth in the test with LOX IMVI melanoma was 86%; in the test on SK-MEL-28 melanoma, 92.4%.
In the case of `N#Cc1cccc(C2C3=C(COC3=O)N(CCO)c3cc4c(cc32)CCC4)c1` (stereo not given), the growth in the test with DU-145 prostate was 3.87% (active); in the test on K-562 leukemia, 8.48% (active); with MALME-3M melanoma, 48.2%; in the test with MDA-MB-231 breast it was 32.4%; in the test on RXF 393 renal, 35.5%; in the test with SF-268 CNS, 30.4%. The growth in the test on SF-295 CNS was -7.01% (active); in the test on SF-539 CNS, -10.1% (active); in the test on UACC-257 melanoma, 69.4%; with M14 melanoma, 2.59% (active); in the test with HCT-15 colon, 9.99% (active); in the test with HT29 colon, 4.8% (active). Further, the growth with SNB-75 CNS is 43.8%; with SNB-19 CNS, 23%; with U251 CNS, 14.6%; with PC-3 prostate it was 22.9%; with SK-MEL-5 melanoma, -3.37% (active); in the test with UACC-62 melanoma, 45.6%. Also, the growth is 19% with LOX IMVI melanoma and 51.2% in the test on SK-MEL-28 melanoma.
As to `COc1ccc(CCN2C(=O)/C(=C/c3ccc(C4Oc5ccccc5C5CC(c6ccccc6)=NN54)cc3)SC2=S)cc1` (stereo not given), the growth in the test on DU-145 prostate is 110%; in the test with K-562 leukemia, 100%; in the test on MALME-3M melanoma, 102%; with MDA-MB-231 breast it was 92.3%; with RXF 393 renal it was 107%; with SF-268 CNS, 99.2%. The growth was 105% in the test with SF-295 CNS; 98.5% with SF-539 CNS; 109% with UACC-257 melanoma; 102% with M14 melanoma; 105% in the test with HCT-15 colon; 105% in the test on HT29 colon. Also, the growth is 101% in the test on SNB-75 CNS; 94.2% with SNB-19 CNS; 101% in the test on U251 CNS; 98% in the test with PC-3 prostate; 101% in the test with SK-MEL-5 melanoma; 97.5% in the test on UACC-62 melanoma. Also, the growth is 96.6% with LOX IMVI melanoma and 117% with SK-MEL-28 melanoma.
With `C#COc1cccc(Nc2ncnc3cc(NC(=O)[C@@H](C)Cl)ccc23)c1`, the growth was 13% [6.25 µM] in the test with DU-145 prostate; 7.85% [6.25 µM] (active) in the test with K-562 leukemia; 38.2% [6.25 µM] with MALME-3M melanoma; 24.5% [6.25 µM] with MDA-MB-231 breast; 7.55% [6.25 µM] (active) with RXF 393 renal; 21.6% [6.25 µM] in the test on SF-268 CNS. The growth with SF-295 CNS is 7.32% [6.25 µM] (active); in the test with SF-539 CNS, -5.67% [6.25 µM] (active); in the test with UACC-257 melanoma, 36.9% [6.25 µM]; with M14 melanoma, 10.4% [6.25 µM]; in the test with HCT-15 colon it was 11.6% [6.25 µM]; in the test with HT29 colon, 0.0167% [6.25 µM] (active). Also, the growth was -7.9% [6.25 µM] (active) in the test with SNB-75 CNS; 19.3% [6.25 µM] in the test on SNB-19 CNS; 4.37% [6.25 µM] (active) in the test on U251 CNS; 8.91% [6.25 µM] (active) in the test with PC-3 prostate; 14.2% [6.25 µM] with SK-MEL-5 melanoma; 24.9% [6.25 µM] in the test on UACC-62 melanoma. Further, the growth in the test with LOX IMVI melanoma is 11.4% [6.25 µM]; with SK-MEL-28 melanoma it was 38% [6.25 µM].
